Dicer inh: inhibitors of human Dicer processing of pre-microRNA | Q9UPY3 | hit rate 6% among 47,000 | z-score at 25 µM | cat-ELCCA pre-miR-21 Dicer processing, chemiluminescence; active compounds read high | AID 1347074; in the data active = z-score above about 3, passing the limit was not always enough;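 also: plate controls were vehicle for no effect and no enzyme for full effect; higher signal means more uncleaved substrate so more Dicer inhibition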
Active calls of the source: *. The sample as a whole holds a higher share of hits than the screen did.

SMILES	Dicer inh
C[N+]1([O-])[C@@H]2CC(OC(=O)[C@H](CO)c3ccccc3)C[C@H]1[C@@H]1O[C@@H]12 (stereo partly specified)	-0.11
CC(C)[C@H]1CN[C@H](C(=O)O)[C@H]1CC(=O)O	0.16
CCNCC1(c2ccc(OC)c(OC)c2)CCCC1	-0.03
NCC(=O)c1ccc(Cl)cc1	0.75
CCCn1c(C)c(C(=O)OCC)c2cc(O)ccc21	6.79*
Clc1ccc(NC2=NCCS2)cc1	-1.58
CCOC(=O)c1ccc(Oc2coc3cc(OC(=O)N(C)C)ccc3c2=O)cc1	23.6
O=[N+]([O-])/C=C/c1ccc(C(F)(F)F)cc1Cl	-0.06
Cc1ccnc(-n2c(-c3ccco3)nc3ccccc3c2=O)c1	0.83
CN1C(=O)C(N)N=C(c2ccccc2)c2ccccc21 (stereo unspecified)	0.1
O=[N+]([O-])/C=C/c1ccc(Cl)cc1Cl	3.54*
CCOC(=O)C1=C(C)OC(N)=C(C(=O)OCC)C12C(=O)Nc1ccccc12 (stereo unspecified)	-1.44
Cc1nc(C(F)(F)F)ccc1C(=O)N1CCC2(CC1)OCCO2	-1.23
O=C(c1ccco1)c1cn(Cc2ccccc2Cl)c2ccccc12	-0.32
NCCc1ccc(O)cc1	-1.25
CCOC(=O)c1c(C)n(C2CC2)c2ccc(O)cc12	3.34*
COc1ccc(/C=C/[N+](=O)[O-])c(OC)c1	-0.45
COc1ccc(-n2c(=S)[nH]c3ccc(C)cc3c2=O)cc1	68
CCCCCCn1c(N)c(C(=O)OCC)c2nc3ccccc3nc21	-2.63
O=C(O)c1cn(Cc2ccc(Br)cc2)c2ccccc12	-0.33
Cc1cccc(C)c1NC1=NCCCS1	1.16
NNC(=O)c1ccc(O)cc1	3.66*
FC(F)(F)Oc1ccc(NC2=NCCCS2)cc1	1.06

Assay outcomes deposited in PubChem by Center for Chemical Genomics, University of Michigan.
